# Results filed as inconclusive are left out. Calls of active or inactive are those of the source. How the source made its calls, unless noted: active means hit-call score of the fitted dose curve at least 0.9, where 1 is the maximum; inconclusive means response in the unintended direction; inactive means score below 0.9.
# How the values were obtained:
# [1] = CCTE_Shafer_MEA_acute_LDH: CCTE's Lactate Dehydrogenase Assay for Cytotoxicity in the Neural Acute Assay, Shafer Lab (AID 2284086);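 further: active means LDH release rises above DMSO vehicle level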
# In short: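 LDH released during 40 min compound exposure of primary rat cortical cultures, quantified by absorbance at 490 nm in collected medium. Fitting direction positive versus DMSO vehicle.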
# [2] = CCTE_Shafer_MEA_acute_AB: CCTE's Alamar Blue Assay for Cytotoxicity in the Neural Acute Assay, Shafer Lab (AID 2284069);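 further: active compounds lower the viability signal compared with DMSO wells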
# In short: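 Read-out: resazurin fluorescence (ex 544, em 590 nm) after CTB reagent at 1:6 dilution in fresh media. Cells: primary rat cortical neuron networks, DIV 13 or 15, chemically exposed on MEA plates; DMSO as negative control/baseline.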
# [3] = tested on: DIO3 (gene 1735); assay: CCTE_GLTED_hDIO3: CCTE's human Deiodinase 3 (DIO3) Inhibition Assay, Great Lakes Toxicology and Ecology Division (GLTED) Lab (AID 2284055);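 further: potency is for inhibition seen as loss of released iodide signal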
# In short: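 Inhibition is read as reduced iodide release, measured spectrophotometrically by the Sandell-Kolthoff cerium/arsenic reaction. Adenovirus-expressed human DIO3 enzyme is exposed to chemical for 3 h, n=3 plates. Iodinated chemicals, nitrite, iron or thiocyanate may interfere.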
# [4] = CCTE_Shafer_MEA_dev_spike_duration_mean: CCTE's Neural Network Formation Assay for Mean Spike Duration, Shafer Lab (AID 2284051; active means hit-call score of the fitted dose curve at least 0.9, where 1 is the maximum; inactive means score below 0.9;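 further: mean network spike duration pooled as area under curve over DIV 5 to 12 recordings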;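 on AC50: potency for a decrease in mean network spike duration versus DMSO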)
# In short: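 Rat cortical primary cultures, 48-well MEA (16 electrodes/well); compound from plating, renewed DIV 5, 9. Network spike duration (AxIS adaptive detector) recorded DIV 5/7/9/12, combined as trapezoidal AUC; loss direction vs DMSO.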
# [5] = CCTE_Shafer_MEA_dev_network_spike_duration_std: CCTE's Neural Network Formation Assay for Standard Deviation of Network Spike Duration, Shafer Lab (AID 2284052; active means hit-call score of the fitted dose curve at least 0.9, where 1 is the maximum; inactive means score below 0.9;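 further: area under curve of spike duration SD across recording days 5 to 12; hits are decreases in network spike duration SD versus DMSO vehicle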)
# In short: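 Rat cortical cultures, 1.5 x 10^5 cells/well, exposed continuously from plating to DIV 12 with media/compound renewal at DIV 5, 9. Spontaneous activity recorded DIV 5/7/9/12, AxIS adaptive spike detector; AUC across days; negative direction vs DMSO.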
# [6] = CCTE_Shafer_MEA_dev_per_network_spike_spike_number_mean: CCTE's Neural Network Formation Assay for Mean Number of Spikes in a Network Spike, Shafer Lab (AID 2284053; active means hit-call score of the fitted dose curve at least 0.9, where 1 is the maximum; inactive means score below 0.9;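 on AC50: fitted as decrease in spikes per network spike relative to DMSO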)
# In short: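 Rat cortical primary cultures on 48-well MEA; compound from day 0, re-dosed with full media change DIV 5, 9. Recorded DIV 5, 7, 9, 12; spikes in 0.05 s window at network-spike peak ÷ total network spikes; AUC; loss vs DMSO.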
# [7] = CCTE_Shafer_MEA_dev_per_network_spike_spike_percent: CCTE's Neural Network Formation Assay for Percent of Spikes in a Network Spike, Shafer Lab (AID 2284054; active means hit-call score of the fitted dose curve at least 0.9, where 1 is the maximum; inactive means score below 0.9)
# In short: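 Read-out: percent of spikes falling in a 0.05 s window at network-spike peak, from spontaneous MEA recordings on days 5, 7, 9 and 12; trapezoidal AUC; loss of signal versus DMSO. Rat cortical cultures, compound present throughout.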
# [8] = CCTE_Shafer_MEA_dev_LDH: CCTE's Lactate Dehydrogenase Assay for Cytotoxicity in the Neural Network Formation Assay, Shafer Lab (AID 2284068);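 further: exposure for twelve days from plating with re-dosing on DIV 5 and 9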
# In short: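 Rat cortical primary neurons, MEA culture; dosing day 0–12, full medium plus compound exchange DIV 5, 9. Read-out: LDH enzyme activity, spectrophotometric. DMSO = negative control/baseline; signal loss → cytotoxicity.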
# [9] = CCTE_Shafer_MEA_dev_AB: CCTE's Alamar Blue Assay for Cytotoxicity in the Neural Network Formation Assay, Shafer Lab (AID 2284083);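 further: resazurin reduction fluorescence as viability of cultured neurons; twelve days of exposure from plating with re-dosing on DIV 5 and 9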
# In short: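 Rat cortical primary cultures, 1.5 x 10^5 cells/well on MEA; continuous compound exposure over 12 days of network development, re-dosed with full medium change DIV 5 and 9. Alamar Blue fluorescence; loss of signal = cytotoxicity vs DMSO baseline.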
# [10] = CCTE_Shafer_MEA_dev_mutual_information_norm: CCTE's Neural Network Formation Assay for Mutual Information Normalization, Shafer Lab (AID 2284091; active means hit-call score of the fitted dose curve at least 0.9, where 1 is the maximum; inactive means score below 0.9;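 on AC50: mutual information between electrodes summarised as area under curve across four recording days; potency is for a decrease in mutual information relative to DMSO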)
# In short: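 Neurons from rat cortex were seeded at 1.5 x 10^5 cells/well onto PEI-coated MEAs in a laminin drop, then exposed to compound from day 0 for twelve days. Network recordings on four days gave mutual information, summarised by AUC relative to DMSO.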
smiles,measurement,setting,value
C=CCOC(=O)CCC1CCCCC1,outcome,[1],inactive
CC(=O)[C@H]1CC[C@H]2[C@@H]3CC=C4C[C@@H](O)CC[C@]4(C)[C@H]3CC[C@]12C,outcome,[1],inactive
OC[C@H]1O[C@H](O[C@]2(CCl)O[C@H](CCl)[C@@H](O)[C@@H]2O)[C@H](O)[C@@H](O)[C@H]1Cl,outcome,[2],inactive
same,outcome,[1],inactive
O=Nc1ccc(Nc2ccccc2)cc1,AC50,[3],55.1 µM (active)
O=C(Oc1ccccc1)c1ccc(O)cc1,AC50,[3],52.9 µM (active)
CC[Si](OC(C)=O)(OC(C)=O)OC(C)=O,outcome,[1],inactive
N#Cc1ccc(CC(=NNC(=O)Nc2ccc(OC(F)(F)F)cc2)c2cccc(C(F)(F)F)c2)cc1,AC50,[4],0.685 µM (active)
same,AC50,[5],0.525 µM (active)
same,AC50,[6],1.08 µM (active)
same,outcome,[7],inactive
same,AC50,[8],15 µM (active)
same,outcome,[9],inactive
same,AC50,[10],0.672 µM (active)
CCC(=O)OCc1ccccc1,outcome,[1],inactive
c1ccc2c(c1)c1cccc3ccc4cccc2c4c31,outcome,[4],inactive
same,outcome,[5],inactive
same,outcome,[6],inactive
same,outcome,[7],inactive
same,outcome,[8],inactive
same,outcome,[9],inactive
same,outcome,[10],inactive
CC(C)(COC(=O)c1ccccc1)COC(=O)c1ccccc1,outcome,[2],inactive
same,outcome,[1],inactive
COc1cc(C=O)ccc1OC(=O)C(C)C,outcome,[1],inactive
Cc1cc(C2(c3cc(C)c(O)cc3C)OS(=O)(=O)c3ccccc32)c(C)cc1O,outcome,[2],inactive
same,outcome,[1],inactive
CC(C)=CCCC(C)=CCCC(C)=CCO,AC50,[3],17.9 µM (active)
CCC(=O)/C=C/C1C(C)=CCCC1(C)C (stereo not given),AC50,[3],56.6 µM (active)
CN(C)C(=N)N=C(N)N,outcome,[4],inactive
same,outcome,[5],inactive
same,outcome,[6],inactive
same,outcome,[7],inactive
same,outcome,[8],inactive
same,outcome,[9],inactive
same,outcome,[1],inactive
same,outcome,[10],inactive
CC(=O)OCCC(C)CC(C)(C)C (stereo not given),outcome,[1],inactive
OC1OC[C@@H](O)[C@H](O)[C@H]1O (stereo not given in full),outcome,[1],inactive
CCCCCCCCCCCCN,AC50,[3],141 µM (active)
C=C[Si](OCC)(OCC)OCC,outcome,[2],inactive
same,outcome,[1],inactive
CCCCCCCCCCCCCC(=O)O,AC50,[3],156 µM (active)
CCCCCCCCC=O,outcome,[2],inactive
same,outcome,[1],inactive
NCCNCCN,outcome,[2],inactive
same,outcome,[1],inactive
C[C@H]1C[C@@H]2[C@H]([C@@H](O)C[C@@]3(C)[C@H]2CC[C@]3(O)C(=O)CO)[C@@]2(C)C=CC(=O)C=C12,outcome,[2],inactive
same,outcome,[1],inactive
CCCCCCCCCCCCCCCC(=O)OC[C@H](O)[C@H]1OC(=O)C(O)=C1O,AC50,[3],4.09 µM (active)

# Source: PubChem BioAssay (EPA / NIEHS)
